Nrf2 activator – activators of Nrf2 (ARE) signaling; Potency, µM (top dose mostly 46.1 µM), hits mostly activators; 410,000 compounds, 0.31% hits; AREc32 ARE-luciferase reporter (MCF7-derived line), luminescence, 24 h; further: nearly all actives have a fitted effect of over 65% in size
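Each well held 1000 AREc32 cells, which were incubated with compound for 24 hr at 37 deg C after overnight attachment, and ARE reporter activity was quantified by firefly luciferase luminescence.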
IDH1 R132H inh – inhibitors of human mutant IDH1 R132H; IDH1-R132H enzyme, NADPH consumption, diaphorase/resazurin fluorescence; AID 602179; O75874; Potency, µM (series often up to 76.6 µM), actives largely listed as inhibitors; 390,000 compounds, 0.093% hits; further: nearly all actives have a fitted effect of over 65% in size
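IDH1-R132H (0.5 ug/mL) preincubated 30 min with compound, then NADPH (0.016 mM) and alpha-KG (2 mM) added; 80 min at RT, pH 7.5. Remaining NADPH coupled via diaphorase/resazurin to fluorescence (540/590 nm); concentration-response curves normalized to no-enzyme control.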
ALOX12 inh – inhibitors of human 12S-lipoxygenase ALOX12 | P18054 | purified 12hLO, xylenol orange hydroperoxide absorbance | Potency, µM (titrated, usually from 108 µM), hits mostly inhibitors | 580,000 compounds, 1.1% hits | AID 1671190
Target sequence (P18054 whole entry, looked up): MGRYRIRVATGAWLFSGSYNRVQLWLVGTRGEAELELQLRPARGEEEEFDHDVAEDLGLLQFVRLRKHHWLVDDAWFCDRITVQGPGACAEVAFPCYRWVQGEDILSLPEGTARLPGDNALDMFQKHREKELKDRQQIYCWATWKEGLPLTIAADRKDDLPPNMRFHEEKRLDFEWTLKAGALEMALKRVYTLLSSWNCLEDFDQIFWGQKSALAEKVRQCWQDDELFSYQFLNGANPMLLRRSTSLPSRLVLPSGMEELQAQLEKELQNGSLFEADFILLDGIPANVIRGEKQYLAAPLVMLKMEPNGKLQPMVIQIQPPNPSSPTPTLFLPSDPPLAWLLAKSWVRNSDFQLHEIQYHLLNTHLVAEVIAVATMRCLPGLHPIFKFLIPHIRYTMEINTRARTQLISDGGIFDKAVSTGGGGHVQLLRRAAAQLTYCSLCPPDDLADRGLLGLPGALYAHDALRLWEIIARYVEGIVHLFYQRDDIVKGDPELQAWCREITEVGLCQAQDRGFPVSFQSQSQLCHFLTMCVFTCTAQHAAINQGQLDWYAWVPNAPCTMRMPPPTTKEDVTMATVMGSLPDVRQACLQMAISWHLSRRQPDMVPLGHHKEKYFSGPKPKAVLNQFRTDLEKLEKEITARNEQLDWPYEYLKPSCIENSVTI
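Purified human 12hLO at 150 nM in 25 mM Hepes, 0.01% Triton X-100, pH 7.0, preincubated 15 min at room temperature with compound. Reaction started with 40 uM arachidonic acid, 30 min at room temperature. Hydroperoxide measured by Fe-xylenol orange, 573/405 nm absorbance ratio.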
A549 tox – A549 cytotoxicity, counter-screen for Nrf2 inhibitors. A549 ARE-Fluc cells, CellTiter-Fluor viability, 18-24 h. Potency, µM (highest dose often 46 µM), hits mostly inhibitors. 390,000 compounds, 0.16% hits. AID 504648
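A549 ARE-Fluc cells in 5% FBS OPTI-MEM, 5000 cells/well, rested 2 h then exposed to compounds in concentration-response for 18-24 h at 37 °C. Viability by CellTiter-Fluor fluorescence (Ex 405/Em 525) after 30 min; luciferase luminescence (BugLite, 15 min, RT) read afterwards.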
Nrf2 inh – inhibitors of Nrf2 signaling; A549 ARE-Fluc reporter, luciferase luminescence, 18-24 h; Potency, µM (highest dose often 46 µM), hits mostly inhibitors; 360,000 compounds, 2.1% hits; further: nearly all actives have a fitted effect of over 60% in size
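Nrf2 activity is the BugLite luminescence, read 15 min after reagent at room temperature, following CellTiter-Fluor cytotoxicity readout (30 min, 37C). Compound titrations were applied for 18-24 h to 5000 A549 ARE_Fluc cells/well in 5% FBS OPTI-MEM.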
LDHA block – inhibitors of human lactate dehydrogenase A; 480,000 compounds, 0.15% hits; activity change, % (values are at about 110 or 230 µM); AID 1347041; P00338; purified LDHA, NADH/diaphorase-resazurin fluorescence; stronger effect = lower value; in the data active means activity change below about -30%; inconclusive means mostly about -25% to -30%
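Enzyme activity of human lactate dehydrogenase 5 (2 nM; 0.06 mM NADH, 0.2 mM pyruvate, 5 min, RT) is measured via a resazurin/diaphorase fluorescence readout of residual NADH.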
A number is an active result; 0 = inactive; ? = inconclusive; - = no result shown; ! = not confirmed by another sample; [ ] = another dose, or the depositor's remark. Shown are actives, neighbours in structure and some others; about 2.7% of the full set was active somewhere. Unless noted, the call rests on the fitted dose curve; in most records, active means well fitted curve in the direction sought with a large enough effect; inconclusive means small, poorly fitted or top-dose-only effect, or another doubt; inactive means no such curve, though single readings can be large; an effect the other way counts as inactive or inconclusive.

SMILES	Nrf2 activator	IDH1 R132H inh	ALOX12 inh	A549 tox	Nrf2 inh	LDHA block
CCOC(=O)c1cc(C(=O)NCc2ccc(Cl)cc2Cl)nn1C	0	0	0	0	20.6µM	0
COc1ccc(C)cc1Nc1nc(N)c(C(=O)c2ccc(Br)cc2)s1	-	-	?	-	-	0
O=C(N[C@H](CO)c1ccccc1)C1CCC(CNS(=O)(=O)c2ccc(F)cc2)CC1 (stereo not given in full)	-	-	?	-	-	0
O=C(/C=C/c1ccccc1)C1=C(O)C(=O)N(CCO)C1c1cccc([N+](=O)[O-])c1 (stereo not given)	0	0	22µM	0	0	0
CCOC(=O)c1cccn1C1C(=O)N(Cc2ccc(Cl)nc2)c2ccc(F)cc21 (stereo not given)	-	-	0	-	-	-
CS(=O)(=O)c1ccc(Cl)c(NC(=O)COC(=O)c2cccc(C#N)c2)c1	0	0	0	0	0	0
Fc1cccc(-c2nc(CN3CCCC3c3ccsc3)co2)c1 (stereo not given)	-	-	?	-	-	0
COc1ccc(C(=O)NC(=S)NNC(=O)c2ccccc2C)cc1	0	0	45µM	0	?	0
Cc1ccc(NC(=O)CN2C(=O)S/C(=C/c3ccc(-c4cccc(C(=O)O)c4)o3)C2=O)cc1	0[9.22 µM]	0	40µM	?	0	0
CCN(CC)CCN(C(=O)c1ccc2c(c1)OCCO2)c1nc2c(Cl)cccc2s1	0	0	35µM	0	0	0
CC(=O)NCCNc1ncncc1-c1ccc(N(C)C)cc1	-	-	45µM	-	-	-
CCCCn1c(CN(Cc2ccccc2)Cc2ccccc2)nc2c1c(=O)n(C)c(=O)n2C	0	0	0	0	0	0
O=C(CCc1ccnc(N2CCCC2)c1)N1CCN(c2cccc(Cl)c2)CC1	-	-	0	-	-	-
CC(=O)N1c2ccc(S(=O)(=O)N3CCCC(C(=O)N4CCCC(C)C4)C3)cc2CC1C (stereo not given)	0	0	0	0	?	0
O=C(COc1ccccc1C(=O)Nc1ccccc1)c1ccc(Br)cc1	0	0	0	?	20.6µM	0
COc1ccc(CN2CC(=O)N(c3ccc(C)cc3C)C2=S)cc1OC	0	0	0	0	13µM	0
COc1ccc(CCN(C)C/C=C/c2ccccc2[N+](=O)[O-])cc1OC	0	0	0.891µM	0	0	0
CCOC(=O)c1nn(-c2ccc(F)cc2)c(=O)c2c(N)scc12	0	0	?	0	0	0
O=c1[nH]c2cc([N+](=O)[O-])c(NCCO)c([N+](=O)[O-])c2[nH]1	0	0	0	13µM	0	0
Cc1ccc(CNC(=O)c2cc3c(s2)-c2ccc(Cl)cc2SC3)cc1	0	0	0	0	?	0
NS(=O)(=O)c1ccc(N2N=C(c3ccccc3)CC2c2ccccc2)cc1 (stereo not given)	0	0	?	0	?	0
CC1(C)SC(=S)N(/N=C/c2ccc(O)cc2)C1N(O)C(=O)Nc1ccc([N+](=O)[O-])cc1 (stereo not given)	0	0	?	?	16µM	0
Cc1ccc(-c2csc3ncnc(Sc4nnnn4-c4ccccc4)c23)cc1	-	-	-	-	-	0
Cc1cc(OCC(=O)Nc2ccncc2)ccc1Cl	0	0	0	0	?	0
O=C(NC1CCCCCC1)c1nn(-c2ccccc2)c(=O)c2ccccc12	-	-	0	-	-	0
SMILES	Nrf2 activator	IDH1 R132H inh	ALOX12 inh	A549 tox	Nrf2 inh	LDHA block
Cc1cccc(C(=O)Oc2csc(=S)n2C(=O)c2cccc(C)c2)c1	0	0	?	0	0	-33
O=[N+]([O-])c1cc(S(=O)(=O)Nc2ccccc2)ccc1Nc1ccccc1	0	0	0	?	26µM	0
COC(=O)c1sc(-c2ccc(Cl)cc2)cc1N	0	0	?	0	?	0
COc1ccc(CCN2C(=O)c3[nH]nc(-c4ccccc4O)c3C2c2cccc(Cl)c2)cc1 (stereo not given)	0	0	0	0	?	0
CCOC(=O)C1CCCN(C(=O)c2ccc3c(c2)sc2nc(-c4cccc(OC)c4)cn23)C1 (stereo not given)	0	0	?	0	16µM	0
Cc1cccc(NC(=O)CN2C(=O)C(c3ccccc3)=NC23CCCC3)c1C	-	-	0	-	-	-
O=C(CNC(=O)Cc1ccccc1)NCC(=O)OCC(=O)c1cccc2ccccc12	0	0	0	0	0	-41!
Cc1nc(N2CCCCCC2)c2ccccc2n1	0	0	0	0	18.4µM	0
CCN(Cc1cccs1)C(=O)NC(C)c1cccc(Br)c1 (stereo not given)	-	-	0	-	-	0
Cn1c(=O)c2c([nH]c(=S)n2CCCc2ccccc2)n(C)c1=O	0	0	1.3µM	0	0	0
COc1cccc([S+](=O)([O-])N2CCn3c(nn(-c4cccc(Cl)c4)c3=O)C2)c1	-	-	6.3µM	-	-	-
c1coc(CSc2ncnc3c2oc2ccccc23)c1	4.47µM	0	0	0	?	0
O=C(N/N=C/c1ccc([N+](=O)[O-])o1)c1cn(-c2ccccc2)nc1-c1ccc(Cl)cc1	0	0	0	0	0	0
O=C(O)c1cccc(NC(=S)N/N=C/c2ccccc2OCc2cccc(Br)c2)c1	0	0	28µM	0	0	0
O=C(c1ccsc1)N(Cc1ccco1)C1CC1	-	-	35µM	-	-	0
COc1ccc(-c2onc3ccc(C(=O)/C=C/N(C)C)cc23)cc1	0	0	35µM	0	?	0
O=C(Nc1ccccn1)c1ccc2ccccc2n1	3.16µM	0	?	0	?	0
O=C(CCCN1C(=O)c2ccc(Br)cc2C1=O)OCc1cccc([N+](=O)[O-])c1	-	-	0	-	-	0
